# Measurements as given in PubChem BioAssay (NCI).
# The panel holds about 79,000 compounds, 15% with a hit somewhere; the sample as a whole holds those more often. Active and inactive are the calls of the source. Cut-off read from the data, not from the text of the source: active = growth inhibition above about 70%; inactive = the rest.
# What was measured:
# [1] = NCI Yeast Anticancer Drug Screen. Data for the rad50 strain (AID 155);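 note: 0% = growth of vehicle-only cultures of the same strain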; conditions: S. cerevisiae rad50 strain growth inhibition; at 50.0 µM; hits give high values
# Outline: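 Relative growth inhibition (compound vs vehicle) was measured in yeast with a defined repair-gene alteration.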
# [2] = NCI Yeast Anticancer Drug Screen. Data for the mec2-1 strain (AID 157); conditions: S. cerevisiae mec2-1 strain, at 50.0 µM, hits give high values
# Outline: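 Each compound was tested on mec2-1 yeast, a strain altered in DNA damage repair or cell cycle control. Growth inhibition is reported relative to vehicle.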
# [3] = NCI Yeast Anticancer Drug Screen. Data for the sgs1 mgt1 strain (AID 161);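 note: 0% = growth of cultures given vehicle only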; conditions: S. cerevisiae sgs1 mgt1 strain, at 50.0 µM, hits give high values
# Outline: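 Read-out: growth inhibition vs vehicle controls. Cells: mutant yeast strain deficient in DNA damage repair.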
# [4] = NCI Yeast Anticancer Drug Screen. Data for the cln2 rad14 strain (AID 165);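 note: 0% = growth equal to vehicle treated cultures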; conditions: S. cerevisiae cln2 rad14 strain, at 50.0 µM, hits give high values
# Outline: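 Test compounds were added to cln2 rad14 yeast cultures; inhibition of growth was then determined by comparison with vehicle treatment.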
# [5] = NCI Yeast Anticancer Drug Screen. Data for the bub3 strain (AID 167); conditions: S. cerevisiae bub3 mutant strain, at 50.0 µM, hits give high values
# Outline: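 Screening used yeast with an engineered genetic alteration affecting cell cycle control. Compound-exposed cultures were compared with vehicle cultures, and reduced growth was taken as inhibition.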
# [6] = NCI Yeast Anticancer Drug Screen. Data for the mlh1 rad18 strain (AID 175); conditions: S. cerevisiae mlh1 rad18 strain growth inhibition; at 50.0 µM; hits give high values
# Outline: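 Inhibition values reflect reduced growth of mutant yeast versus vehicle-treated controls following compound exposure; the mutations affect DNA damage repair.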
SMILES,growth inhibition [1],growth inhibition [2],growth inhibition [3],growth inhibition [4],growth inhibition [5],growth inhibition [6]
O=C(Nc1cccc(F)c1)Sc1ccc(Cl)cc1,55% (inactive),53.9% (inactive),56.1% (inactive),34% (inactive),56.4% (inactive),41% (inactive)
O=S(=O)(C(c1ccccc1)C(O)(c1ccccc1)c1ccccc1)N1CCCC1 (centres undefined),29.6% (inactive),-0.45% (inactive),27.4% (inactive),-21.8% (inactive),1.25% (inactive),22.6% (inactive)
O=C(Nc1ccccc1Cl)Oc1ccc(Cl)cc1Cc1ccccc1,99.7% (active),99.7% (active),99.7% (active),99.7% (active),99.7% (active),99.7% (active)
O=C(NCCO)Nc1ccc2c(c1)OCCOCCOCCOCCO2,-0.95% (inactive),4.8% (inactive),-2.65% (inactive),14.1% (inactive),1.75% (inactive),5.9% (inactive)
COc1ccc(/C=C2\NC(=S)N(/C=C3\C(=O)Oc4ccccc4C3=O)C2=O)cc1OC,-5.85% (inactive),-17.6% (inactive),13.1% (inactive),-7.85% (inactive),-13.8% (inactive),6.4% (inactive)
CN1C=C([N+](=O)[O-])C(N2CCOCC2)C1N1CCOCC1 (centres undefined),3.1% (inactive),0.65% (inactive),-3.5% (inactive),3.1% (inactive),-26.6% (inactive),20.9% (inactive)
NCCCCCCNCc1cccc2ccccc12,-9.85% (inactive),-13.1% (inactive),-9.7% (inactive),6.05% (inactive),-10.3% (inactive),-31.4% (inactive)
CCCCCn1c(=O)c2c(=O)[nH][nH]c2c2ccccc21,-16.3% (inactive),-7.9% (inactive),-9.55% (inactive),-69.6% (inactive),-1.3% (inactive),-22.5% (inactive)
COc1ccc(NC(=S)NC(=O)c2ccccc2)cc1OC,31.8% (inactive),4.15% (inactive),21.9% (inactive),3% (inactive),-1.2% (inactive),15.4% (inactive)
CC(=O)OCC(OC(C)=O)C(OC(C)=O)C(/C=C/[N+](=O)[O-])OC(C)=O (centres undefined),9.9% (inactive),3.65% (inactive),2.4% (inactive),-24.6% (inactive),-3.4% (inactive),-2.05% (inactive)
CC(C)C(C)(O)C#CC(C)(O)C(C)C (centres undefined),1.4% (inactive),8.85% (inactive),3.25% (inactive),-15.5% (inactive),23.9% (inactive),12.1% (inactive)
C=C(Br)CN=CN(C)C,23.6% (inactive),1.35% (inactive),10.9% (inactive),1.35% (inactive),-10.1% (inactive),23.1% (inactive)
CC1(C)CC(=O)OC/C=C\CC(Cc2ccccc2)C(=O)C1 (centres undefined),4.6% (inactive),15.2% (inactive),-12.3% (inactive),6.8% (inactive),12.2% (inactive),1.9% (inactive)
COC(=O)c1nn2c(=O)n(C(C)=O)c3ccccc3c2c1C(=O)OC,27.2% (inactive),4.85% (inactive),9.65% (inactive),15.8% (inactive),8.5% (inactive),24.6% (inactive)
Cc1cc2nc(CC(O)c3nc4cc(C)c(C)cc4[nH]3)[nH]c2cc1C (centres undefined),6.9% (inactive),-12.9% (inactive),-5.1% (inactive),5.1% (inactive),-4.9% (inactive),5.8% (inactive)
COC=C(C(=O)OC)C(=O)OC,-1.65% (inactive),3.9% (inactive),0.5% (inactive),0.2% (inactive),-10.5% (inactive),3.85% (inactive)
CC(O)CN1CCN(CC(C)O)C(C)C1 (centres undefined),-10.1% (inactive),1.65% (inactive),0% (inactive),1.35% (inactive),-7.2% (inactive),4.75% (inactive)
O=C(CN1C(=O)c2ccccc2C1=O)OCC(=O)c1ccccc1,18.9% (inactive),12.4% (inactive),1.5% (inactive),0.4% (inactive),12.9% (inactive),4.4% (inactive)
Cc1ccc(C(=O)CCN2CCOCC2)c(C)c1,40.1% (inactive),5.55% (inactive),26.6% (inactive),-4.65% (inactive),29.1% (inactive),31% (inactive)
O=C1C=C(c2ccccc2)CSC1,3.7% (inactive),-10.1% (inactive),-9.45% (inactive),-79.3% (inactive),-8.75% (inactive),-4.85% (inactive)

SMILES,growth inhibition [1],growth inhibition [2],growth inhibition [3],growth inhibition [4],growth inhibition [5],growth inhibition [6]
CCOC(=O)Nc1ccccc1,-1.65% (inactive),12.3% (inactive),1.55% (inactive),-4.15% (inactive),-6.8% (inactive),22.7% (inactive)
O=S(=O)(c1ccccc1)N1CCN(S(=O)(=O)c2ccccc2)c2ccccc21,58.9% (inactive),23.9% (inactive),-3.75% (inactive),3.9% (inactive),43.6% (inactive),53.9% (inactive)
Clc1ccc(-n2cccc2)cc1,-4.75% (inactive),0.25% (inactive),10.7% (inactive),5.8% (inactive),-19.6% (inactive),-6.3% (inactive)
Cc1ccc(NC(=O)NCCCCCCNC(=O)Nc2ccc(C)cc2)cc1,-7.05% (inactive),-13% (inactive),-7.95% (inactive),-9.05% (inactive),-14.4% (inactive),-17.9% (inactive)
Cc1c(N2CCCC2)cc2c(c1-n1cccc1)C(C)(C)CC2(C)C,-21% (inactive),-14.2% (inactive),1.55% (inactive),16.3% (inactive),6.7% (inactive),2.8% (inactive)
Cc1ccc(S(=O)(=O)N2CCCC(=O)c3ccccc32)cc1,-12.4% (inactive),14.4% (inactive),-12.9% (inactive),9.35% (inactive),12.1% (inactive),11.3% (inactive)
Cn1cnnc1Sc1c([N+](=O)[O-])ncn1C,-3.3% (inactive),-5.25% (inactive),-5% (inactive),22.5% (inactive),15.6% (inactive),-11.6% (inactive)
C[C@@H]1CCC[C@H]1C(N)C(=O)O (some centres undefined),-18% (inactive),2% (inactive),-3.85% (inactive),-25.1% (inactive),-18.1% (inactive),-12.9% (inactive)
CN(C)c1ccccc1CCCCCBr,8.35% (inactive),5.5% (inactive),5.5% (inactive),-37.1% (inactive),-6.7% (inactive),3.75% (inactive)
COc1cc(C=O)c(-c2c(C=O)ccc3c2OCO3)c(OC)c1OC,24.4% (inactive),-1.9% (inactive),30.2% (inactive),18.1% (inactive),26% (inactive),-1.5% (inactive)
CNCc1cccs1,-26.8% (inactive),-9.7% (inactive),-27.8% (inactive),-40.3% (inactive),-17.6% (inactive),-10.4% (inactive)
Clc1ccc(-c2nnc(-c3ccc4ccccc4c3)o2)cc1Cl,3.25% (inactive),-28.9% (inactive),7.15% (inactive),11.8% (inactive),-14.9% (inactive),-6.2% (inactive)
COC(=O)C1C=CN(N(C)C)C2=C1C(=O)c1c(O)cccc1C2=O (centres undefined),86% (active),93% (active),89.2% (active),88.1% (active),89.5% (active),90.2% (active)
Cc1ccc(S(=O)(=O)OCCOc2ccc(C(C)(C)CC(C)(C)C)cc2)cc1,43.9% (inactive),-15.6% (inactive),30.5% (inactive),-6.2% (inactive),-1.65% (inactive),8.8% (inactive)
O=C(/C=C(\C(=O)c1cccs1)c1cccs1)c1ccc(C(=O)/C=C(\C(=O)c2cccs2)c2cccs2)cc1,3.6% (inactive),-23.9% (inactive),19% (inactive),-25.1% (inactive),-15.6% (inactive),-5.85% (inactive)
[N-]=[N+]=Nc1nn2cnnc2c2[nH]c3ccccc3c12,46% (inactive),0.65% (inactive),4.25% (inactive),-1.4% (inactive),-14.9% (inactive),16.1% (inactive)
C/C(=N/OC(=O)c1cccc2c(=O)c3ccccc3[nH]c12)[C@H]1CC[C@H]2[C@@H]3CCC4=C/C(=N/OC(=O)c5cccc6c(=O)c7ccccc7[nH]c56)CC[C@]4(C)[C@H]3CC[C@]12C,29.4% (inactive),38% (inactive),66.5% (inactive),28.4% (inactive),48.9% (inactive),36.5% (inactive)
COc1cccc(/C(C=O)=C(\Cl)c2ccc(OC)c(OC)c2)c1,10.1% (inactive),9.55% (inactive),12.4% (inactive),6.7% (inactive),33.5% (inactive),-8.3% (inactive)
Fc1ccccc1-c1nnc(-c2ccc3ccccc3c2)o1,33.1% (inactive),14.8% (inactive),32.4% (inactive),23.9% (inactive),40.5% (inactive),14.7% (inactive)
